Screening data: PubChem, National Center for Advancing Translational Sciences (NCATS)
The list is not random: actives were taken first. Their share in the collection is about 2.3%.
Pol kappa inh = qHTS for Inhibitors of Polymerase Kappa; purified Pol kappa, fluorescent DNA synthesis assay, 10 min; 400,000 tested, 0.53% active; AID 588579, 2011; Potency, µM (series often up to 107 µM), inactives show at the top dose activity, negative = inhibition, usual class: inhibitors; DNA polymerase kappa (Homo sapiens), Q9UBT6; note: % is set by controls: 0 for no effect and ±100 for the full control effect
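Readout: fluorescence, taken kinetically at 0 and 10 min. Conditions: 10 nM Pol kappa, 15 min RT compound preincubation, 50 nM substrate final. Controls: enzyme-free buffer wells.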
WRN helicase inh = qHTS for Inhibitors of WRN Helicase. Bifunctional 3'-5' exonuclease/ATP-dependent helicase WRN (Homo sapiens), Q14191. WRN helicase unwinding, fluorescent forked duplex, kinetic. Potency, µM (titrated, usually from 114 µM), for the others: top-dose activity change, negative = inhibition, actives largely listed as inhibitors. 360,000 tested, 0.46% active. AID 651768, 2012; note: % is set by controls: 0 for no effect and ±100 for the full control effect; nearly all actives have a fitted effect of over 55% in size
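Fluorescence dequenching readout, ex 525 nm/em 598 nm, kinetic mode: forked duplex DNA (100 nM final) with adjacent fluorophore and quencher unwound by WRN (20 nM final) with 2 mM ATP. Compound preincubation 15 min, room temperature.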
POLI inh = qHTS for Inhibitors of Polymerase Iota. Pol iota fluorescent replication assay, 10 min. DNA polymerase iota (Homo sapiens), Q9UNA4. Potency, µM (top dose mostly 115 µM), inactives show at the highest dose activity, negative = inhibition, hits mostly inhibitors. 390,000 tested, 1% active
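Fluorescent replication assay read twice, at 0 min and 10 min after adding 50 nM (final) substrate. Enzyme (10 nM) and compounds were first incubated 15 min at room temperature; enzyme-free buffer wells were negative controls.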
Pol beta inh = qHTS Assay for Inhibitors of DNA Polymerase Beta; P06746; Pol beta primer extension/strand displacement, fluorescence kinetic; AID 485314, 2010; 340,000 tested, 1.3% active; Potency, µM (top dose mostly 114 µM), inactives show at the highest dose activity change, negative = inhibition, hits mostly inhibitors; note: % is set by controls: 0 for no effect and ±100 for the full control effect
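Homogeneous kinetic assay of primer extension and strand displacement by 10 nM Pol beta, preincubated 15 min at room temperature with compound before 50 nM substrate (final) was added. Read at 0 and 10 min; four-parameter Hill fit.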
Pol eta inh = qHTS for Inhibitors of Polymerase Eta; DNA polymerase eta (Homo sapiens), Q9Y253; AID 588591, 2011; recombinant Pol eta, fluorescent DNA replication assay; Potency, µM (highest dose often 114 µM), for the others: at the top dose activity change, negative = inhibition, actives largely listed as inhibitors; 390,000 tested, 1.2% active; note: % is set by controls: 0 for no effect and ±100 for the full control effect
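Pol eta (10 nM) was preincubated with compounds for 15 min at room temperature, after which fluorescent replication substrate (50 nM final) was added to start the reaction. Fluorescence was read kinetically at 0 and 10 min.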
Numbers without * were called inactive; [ ] = another dose, or the depositor's remark. Calls come from the whole dose curve; as a rule, active = well fitted curve in the direction sought with a large enough effect; inconclusive = small, poorly fitted or top-dose-only effect, or another doubt; inactive = no such curve, though single readings can be large; an effect the other way counts as inactive or inconclusive. Potency is the fitted concentration of half-maximal effect.

Screening COc1ccc(C2C=C(c3ccccc3)Nc3nc(NS(=O)(=O)c4ccc(Cl)cc4)nn32)cc1 (stereo unspecified) returned Pol kappa inh 1.1%, POLI inh 28.3%, Pol beta inh 11.5% and Pol eta inh 89.1µM*.
For C1CCC[C@H]2CCCN3CC[C@H](CCCCCC[C@@H]4CCCN5CC[C@H](CC1)OC45)OC23 the results were Pol kappa inh 4.5%[19.4 µM].
For CCOC(=O)N1CCN(C(=O)C2CCN(C(=O)c3ccccc3C)CC2)CC1 the results were Pol kappa inh inconclusive, WRN helicase inh 20µM*, POLI inh inconclusive and Pol eta inh 31.6µM*.
Screening CC(=O)C[n+]1cccc(Br)c1 returned Pol kappa inh -8.3% and POLI inh 68.1%.
COc1ccc2[nH]cc(C(=O)CNc3nccs3)c2c1 was read as Pol kappa inh 1.0% and POLI inh -9.9%.
Screening CCCCCNC(=O)c1cc2c(=O)n3ccccc3nc2n1C returned Pol kappa inh 0.8%, POLI inh 15.7%, Pol beta inh 12.0% and Pol eta inh -0.2%.
COc1cc(Br)ccc1C1C(C(=O)Nc2ccc(C)cc2C)=C(C)Nc2nnnn21 (stereo unspecified) was read as Pol kappa inh 7.9%, POLI inh -18.0%, Pol beta inh -18.9% and Pol eta inh -24.4%.
For CCOC(=O)c1[nH]c(C)c(C(=O)Nc2ccccc2F)c1C the results were Pol kappa inh -4.9%, WRN helicase inh -2.1%, POLI inh -18.2%, Pol beta inh -24.0% and Pol eta inh 25.1µM*.
CN(Cc1ccccc1)c1ccc(C=O)cc1 was read as Pol kappa inh -1.0% and POLI inh 29.1%.
Screening COc1ccc2c(c1)N(C)/C(=C/c1cccc[n+]1C)S2 returned Pol kappa inh -20.6%, WRN helicase inh -0.9%[11.6 µM], POLI inh inconclusive, Pol beta inh 39.8µM* and Pol eta inh -15.2%.
For Cc1cncn1CCc1nc2c3ccccc3nc(SCC(=O)Nc3ccccc3F)n2n1 the results were Pol kappa inh -5.9%[60.1 µM], POLI inh inconclusive, Pol beta inh inconclusive and Pol eta inh -14.9%.
`COc1cccc(NS(=O)(=O)c2ccc3[nH]cc(C(=O)NC4CC4)c(=O)c3c2)c1` gave Pol kappa inh -9.6%, WRN helicase inh -47.2%, POLI inh 8.3%, Pol beta inh -19.5% and Pol eta inh -1.8%.
`CCN(CC)c1ccc2c(-c3ccc(S(=O)(=O)O)cc3S(=O)(=O)[O-])c3ccc(=[N+](CC)CC)cc-3oc2c1` gave Pol kappa inh inconclusive and Pol beta inh 5.01µM*.
CCOC(=O)CNS(=O)(=O)c1ccc(F)cc1Br was read as Pol kappa inh -32.2% and POLI inh 4.3%.
`CC(/C=N/NC(=O)Cc1cccn1C)=C\c1ccco1` gave Pol kappa inh inconclusive, WRN helicase inh -19.1%[57.1 µM], POLI inh 44.7µM*, Pol beta inh inconclusive and Pol eta inh inconclusive.
CCOP(=O)(OCC)C(C#N)=C1SCN(c2ccccc2)CS1 was read as Pol kappa inh -15.2%, WRN helicase inh -13.5%, POLI inh inconclusive and Pol eta inh 39.8µM*.
`O=C(COC(=O)c1n[nH]c2ccccc12)NC(=O)NC1CCCC1` gave Pol kappa inh -1.3%, WRN helicase inh -13.2%, POLI inh -1.5%, Pol beta inh 14.7% and Pol eta inh 4.1%.
For N#C/C(=C(/O)CSc1nnc(Cc2cccs2)n1C1CCCCC1)c1nc2ccccc2[nH]1 the results were Pol kappa inh inconclusive, WRN helicase inh 3.8%[11.6 µM], POLI inh inconclusive, Pol beta inh 17.8µM* and Pol eta inh 25.1µM*.
For O=C(CCCCCn1c(=S)[nH]c2cc3c(cc2c1=O)OCO3)N1CCN(C(=O)c2ccco2)CC1 the results were Pol kappa inh -30.4%, WRN helicase inh inconclusive, POLI inh 28.2µM*, Pol beta inh inconclusive and Pol eta inh inconclusive.
CCOc1ccc(-c2cc(C(=O)NCc3ccccc3Cl)c3ccccc3n2)cc1 was read as Pol kappa inh -2.3%[60.1 µM], POLI inh 7.1%, Pol beta inh -10.7% and Pol eta inh inconclusive.
CC(=O)N1C(=O)c2cccc3cccc(c23)C(=O)N1C(C)=O was read as Pol kappa inh -0.2%, WRN helicase inh 14.9%, POLI inh -2.4%, Pol beta inh -1.8% and Pol eta inh -10.5%.
Cc1ccc(OCc2ccc(C(=O)O)o2)cc1C was read as Pol kappa inh -7.1%, WRN helicase inh 3.2%, POLI inh -21.7%, Pol beta inh 28.7% and Pol eta inh 5.1%.
NNC(=O)c1ccc(C(=O)N(c2ccccc2)c2ccccc2)cc1 was read as Pol kappa inh -12.1% and POLI inh 5.1%.
For CN[C@H](C)CCC=C(C)C the results were Pol kappa inh -4.0%[19.4 µM] and POLI inh 4.8%.
C/C(CC(=O)Nc1ccc2ccccc2c1)=N\NC(=O)c1cnccn1 was read as Pol kappa inh -15.2%, WRN helicase inh -5.5%, POLI inh 3.6%, Pol beta inh 3.1% and Pol eta inh -8.1%.
Cc1ccc(N2CCN(S(=O)(=O)c3nnc(NC(=O)c4ccco4)s3)CC2)cc1 was read as Pol kappa inh -16.4%, WRN helicase inh -2.7%[11.6 µM], POLI inh -13.2%, Pol beta inh inconclusive and Pol eta inh 79.4µM*.
Screening O=C1NC(=S)S/C1=C\c1ccc(SCc2ccco2)o1 returned Pol kappa inh 1.78µM*, WRN helicase inh 8.91µM*, POLI inh inconclusive, Pol beta inh 2.24µM* and Pol eta inh 1.58µM*.
Screening COc1ccc(/C=N/NC(=O)c2cc(C(C)(C)C)[nH]n2)cc1COc1ccc(F)cc1F returned Pol kappa inh -7.8%, WRN helicase inh -6.0%, POLI inh 89.1µM*, Pol beta inh 4.1% and Pol eta inh -15.6%.
For O=C(N/N=C/C=C/c1ccco1)c1ccncc1 the results were Pol kappa inh 79.4µM*, WRN helicase inh -1.5%[11.6 µM], POLI inh 15.8µM*, Pol beta inh 39.1% and Pol eta inh -2.4%.
O=C(NCCNCc1ccccc1)c1ccco1 was read as Pol kappa inh inconclusive, WRN helicase inh -0.4%[11.6 µM], POLI inh 20µM* and Pol eta inh 50.1µM*.
